Drawing on PubChem BioAssay (Tox21), this text covers outcome and Potency for 30 compounds.

Results filed as inconclusive are left out. A structure can be active in one record and inactive in another. The source made the active and inactive calls. Unless noted, calls come from the whole dose curve.

For assay [1], the target named is Thyrotropin receptor (Homo sapiens) (UniProt P16473). Nature of the assay: qHTS assay to identify small molecule agonists of the thyroid stimulating hormone receptor (TSHR) signaling pathway (AID 1224843). Note: nearly all actives have a fitted effect of over 45% in size. An outline of the steps:
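Agonist activity read as cAMP rise via d2/cryptate HTRF competition, 1 h room-temperature detection, in HEK293 cells expressing TSHR. Fifteen-point titrations, each run in triplicate, with a 30 min room-temperature incubation beforehand.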
Background: In qHTS, concentration-response curves come from the screen itself.

Assay [2] is described as follows: qHTS assay to identify small molecule agonists of the hypoxia (HIF-1) signaling pathway - cell viability counter screen (AID 1224844). Note: nearly all actives have a fitted effect of over 50% in size. An outline of the steps:
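In this counter screen, HRE-bla ME-180 cell viability after 17 hrs of compound exposure at 37C was read by CellTiter-Glo luminescence, multiplexed with the beta-lactamase reporter measurement.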

Assay [3] is described as follows: qHTS assay to identify small molecule agonists of H2AX (AID 1224845; active = well fitted activation curve with a large enough effect in the signal ratio in the repeat runs, not every such curve was filed as active; the % refers to the signal ratio). In outline:
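Phospho-H2AX Ser139 measured by HTRF (ex 320 nm; em 665 and 620 nm) after 24 hr antibody incubation. Compounds, 15 concentrations, 0.76% DMSO, were applied to CHO-K1 cells for 3hr at 37C before lysis.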

Assay [4] is described as follows: qHTS assay to identify small molecule agonists of the hypoxia (HIF-1) signaling pathway (AID 1224846; active = well fitted activation curve with a large enough effect in the signal ratio in the repeat runs, not every such curve was filed as active; the % refers to the signal ratio). In outline: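 ME-180 HRE-bla reporter cells; compounds in DMSO, 17 h at 37C; read-out beta-lactamase via CCF4-AM FRET.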
Assay [5] is described as follows: qHTS assay to identify small molecule agonists of H2AX - cell viability counter screen (AID 1224847).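 Note: wild-type CHO-K1 cells; top concentration of the series differs between compounds; nearly all actives have a fitted effect of over 30% in size.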 An outline of the steps:
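After overnight plating of 1000 CHO-K1 cells per well, a 15-concentration compound series was applied for 3 hr at 37C. Luminescence from CellTiter-Glo, read following 30 min at room temperature, reflected cell viability.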

A short description of assay [6]: qHTS RealTime-Glo MT Cell Viability Assay in HepG2 cells - 24 hour (AID 1224867; active = well fitted curve in the direction sought with a large enough effect in the repeat runs; an effect the other way counts as inactive or inconclusive; note: nearly all actives have a fitted effect of over 50% in size). In outline:
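Cell number in HepG2 cultures estimated from NanoLuc luminescence generated by metabolic reduction of a prosubstrate by living cells. The homogeneous, nonlytic format allowed repeated reads at 0, 8, 16, 24, 32 and 40 h of compound exposure.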

A short description of assay [7]: qHTS RealTime-Glo MT Cell Viability Assay in HEK293 cells - 32 hour (AID 1224868; active = well fitted curve in the direction sought with a large enough effect in the repeat runs; an effect the other way counts as inactive or inconclusive; note: nearly all actives have a fitted effect of over 50% in size; note: potency is the fitted concentration of half-maximal effect). An outline of the steps: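 Homogeneous bioluminescent viability format in HEK293 cells (600 cells/well). Following 5 h at 37 C/5% CO2, 23 nL compound was pintooled; the signal was measured repeatedly during 40 h incubation.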
Assay [8] can be described thus: A CellTox Green Cytotoxicity Assay to monitor cytotoxicity in HEK293 cells - 0 hour (AID 1224869; active = well fitted curve in the direction sought with a large enough effect in the repeat runs; an effect the other way counts as inactive or inconclusive; note: nearly all actives have a fitted effect of over 50% in size). An outline of the steps:
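Real-time, in one plate: 600 HEK293 cells/well with dead-cell DNA dye, pinned compound after 5 h, 37 C incubation over 40 h; viable cells give no appreciable fluorescence.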

Assay [9] can be described thus: qHTS assay to identify small molecule antagonists of the estrogen related receptor (ERR) signaling pathway from Tox21 library (AID 1224848; active = well fitted curve in the direction sought with a large enough effect in the repeat runs; an effect the other way counts as inactive or inconclusive; note: nearly all actives have a fitted effect of over 50% in size). In outline: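 Luciferase luminescence (ONE-Glo, 30 min room temperature) was the read-out. Cells of the NTP-supplied ERR line, 2,000 per well, were given 6 h at 37 C before compound addition in DMSO and 18 h exposure at 37 C.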

Assay [10] is described as follows: qHTS assay to identify small molecule agonists of the estrogen related receptor (ERR) signaling pathway from Tox21 library (AID 1224849). Note: nearly all actives have a fitted effect of over 15% in size. An outline of the steps: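 Luciferase activity in ERR pathway reporter cells served as the agonist readout; exposure lasted 18 h at 37 C, with ONE-Glo detection after 30 min at room temperature.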

Sequence of Thyrotropin receptor (Homo sapiens) (P16473 whole entry, looked up): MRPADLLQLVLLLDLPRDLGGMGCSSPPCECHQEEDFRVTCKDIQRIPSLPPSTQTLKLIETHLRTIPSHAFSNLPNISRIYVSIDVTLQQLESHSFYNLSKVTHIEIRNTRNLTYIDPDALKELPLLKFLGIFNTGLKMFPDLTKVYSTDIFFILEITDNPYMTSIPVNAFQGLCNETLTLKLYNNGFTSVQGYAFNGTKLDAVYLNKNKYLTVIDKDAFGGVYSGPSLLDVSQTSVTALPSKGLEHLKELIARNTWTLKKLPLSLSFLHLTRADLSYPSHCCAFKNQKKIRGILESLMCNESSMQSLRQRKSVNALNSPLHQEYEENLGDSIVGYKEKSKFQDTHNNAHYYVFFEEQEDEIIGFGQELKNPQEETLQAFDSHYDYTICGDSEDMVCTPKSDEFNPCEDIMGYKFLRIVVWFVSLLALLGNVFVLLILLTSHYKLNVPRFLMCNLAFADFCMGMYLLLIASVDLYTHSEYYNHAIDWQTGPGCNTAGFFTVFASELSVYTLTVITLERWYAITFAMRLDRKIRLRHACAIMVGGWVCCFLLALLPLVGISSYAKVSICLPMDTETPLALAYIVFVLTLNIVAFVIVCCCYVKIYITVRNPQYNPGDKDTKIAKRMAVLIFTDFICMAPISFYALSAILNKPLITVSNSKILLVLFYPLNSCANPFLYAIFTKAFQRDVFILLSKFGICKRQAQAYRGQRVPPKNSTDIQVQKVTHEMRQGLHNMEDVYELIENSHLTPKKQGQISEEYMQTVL

For `OCc1cccc(Oc2ccccc2)c1`, the outcome in assay [1], in [2], in [3], in assay [4], in [5] and in assay [8] was inactive. Besides, the Potency entry in assay [6] and in assay [7] was “inactive” throughout.
On to `CC(=O)c1ccc(O)cc1`, for which the compound was classed as inactive in [1], in assay [2], in assay [3], in [4], in assay [5] and in assay [8]. The Potency entry in assay [6] and in assay [7] was “inactive” in each case.
As for `CC1(C)OC[C@@H]2O[C@@]3(C(=O)O)OC(C)(C)O[C@H]3[C@@H]2O1`, the compound was called inactive in assay [1], in [2], in [3], in assay [4], in assay [5] and in [8]. Further, the Potency result in [6] and in [7] was “inactive” throughout.
For `CCNC(=S)NCC`, the result in assay [1], in assay [2], in assay [3], in assay [4], in [5] and in [8] was inactive. The Potency entry in assay [6] and in assay [7] was “inactive” throughout.
Take `C=Cc1ccc(C)cc1`: the result in assay [1], in [2], in assay [3], in [4] and in assay [5] was inactive. Besides, the Potency result in [7] was “inactive”.
Turning to `C=C(C)[C@H]1CC=C(C)C(=O)C1`, the result in assay [1], in assay [2], in assay [3], in [4] and in assay [5] was inactive. Further, the Potency result in assay [6] and in assay [7] was “inactive” each time.
`CCOC(=O)n1ccn(C)c1=S`: the result in [1], in assay [2], in assay [3], in assay [4] and in assay [5] was inactive. Moreover, the Potency result in assay [7] is “inactive”.
On to `C=CC[N+](C)(C)CC=C`, for which the result in [1], in assay [2], in [3], in assay [4], in [5] and in [8] was inactive. The Potency entry in assay [7] was “inactive”.
On to `O=C(O)c1ccccc1C(=O)O`, for which the call in [1], in [2], in assay [3], in assay [4], in assay [5] and in [8] was inactive. For the same compound, the Potency entry in assay [6] and in [7] was “inactive” in each case.
For the compound `C=C(C)C(=O)OCC(C)C`, the result in assay [1], in assay [2], in assay [3], in assay [4], in [5] and in assay [8] was inactive. Besides, the Potency result in [6] and in [7] was “inactive” in each case.
In the case of `NC(=S)NNC(N)=S`, the compound was classed as inactive in assay [1], in assay [2], in assay [3], in assay [4], in assay [5] and in assay [8]. The Potency entry in assay [6] and in [7] was “inactive” throughout.
As for `CCCCCCCCCCCCCCCCO`, the compound was classed as inactive in assay [1], in [2], in assay [3], in [4], in assay [5] and in assay [8]. For the same compound, the Potency result in [6] and in [7] was “inactive” each time.
In the case of `C=CC(C)CCCC(C)(C)O` (centres undefined), the compound was called inactive in assay [1], in assay [2], in assay [3], in [4], in assay [5] and in assay [8]. Besides, the Potency result in assay [6] and in assay [7] was “inactive” in each case.
`CCCCC(C=O)CC` (centres undefined): the outcome in assay [1], in assay [2], in assay [3], in [4] and in [5] was inactive. For the same compound, the Potency entry in assay [7] is “inactive”.
As to `Nc1nc(N)nc(-c2ccccc2)n1`, the result in [1], in assay [2], in assay [3], in assay [4], in assay [5] and in assay [8] was inactive. Further, the Potency entry in assay [6] and in assay [7] was “inactive” in each case.
As to `C[C@]12CC[C@@H]3c4ccc(O)cc4CC[C@H]3[C@@H]1C[C@@H](O)[C@@H]2O`, the compound was called inactive in [1], in assay [2], in assay [3], in [4], in [5] and in assay [8]. Also, the Potency entry in assay [6] and in assay [7] was “inactive” each time.
On to `CSc1ccc(Cl)cc1`, for which the compound was classed as inactive in [1], in assay [2], in [3], in assay [4], in assay [5] and in [8]. Further, the Potency entry in [7] is “inactive”.
For the compound `CC(C)(C)c1cc(Cc2cc(C(C)(C)C)c(O)c(C(C)(C)C)c2)cc(C(C)(C)C)c1O`, the call in [1], in [2], in [3], in [4] and in assay [5] was inactive. The Potency entry in assay [7] is “inactive”.
`COc1ccc(CCC(C)=O)cc1`: the compound was called inactive in assay [1], in assay [2], in [3], in [4], in assay [5] and in assay [8]. The Potency entry in assay [6] and in [7] was “inactive” in each case.
For the compound `CCCCCCCCCCO`, the compound was called inactive in assay [1], in [2], in assay [3], in assay [4], in [5] and in [8]. For the same compound, the Potency entry in assay [6] and in [7] was “inactive” each time.
Consider `CC(=O)OCc1ccccc1`, for which the call in [1], in assay [2], in assay [3], in [4] and in [5] was inactive. Moreover, the Potency result in assay [7] was “inactive”.
On to `CC1(C)CC(N)CC(C)(CN)C1` (centres undefined), for which the compound was called inactive in assay [1], in assay [2], in assay [3], in [4], in assay [5] and in [8]. Besides, the Potency result in assay [6] and in [7] was “inactive” each time.
Take `CC(C)=CCl`: the compound was classed as inactive in [1], in assay [2], in assay [3], in assay [4], in assay [5] and in assay [8]. Moreover, the Potency result in [6] and in assay [7] was “inactive” each time.
Regarding `CC(=O)Oc1ccc(C)cc1`, the result in [2], in assay [3], in assay [4], in assay [5] and in assay [8] was inactive. Further, the Potency entry in [6] and in [7] was “inactive” in each case.
On to `COc1cc(OC)c(C(=O)CCCN2CCCC2)c(OC)c1`, for which the call in assay [1], in assay [2], in [3], in assay [5] and in [8] was inactive. In [7], the Potency entry is “inactive”.
Take `O=C(O)c1ccc(S(=O)(=O)N(Cl)Cl)cc1`: the outcome in assay [1], in assay [2], in [3], in assay [4], in [5] and in [8] was inactive. The Potency in [7] is 49.3 µM (active) and inactive.
For `N[C@H](Cc1c[nH]c2ccccc12)C(=O)O`, the result in [1], in assay [2], in assay [3], in assay [4], in assay [5] and in assay [8] was inactive. For the same compound, the Potency result in [7] is “inactive”.
For `CC(O)CC(C)(C)O` (centres undefined), the call in assay [2], in assay [3], in assay [4], in assay [5] and in [8] was inactive. Besides, the Potency result in assay [7] is “inactive”.
As to `O=C1CCCC1`, the outcome in assay [2], in [3], in [4], in [5], in assay [9] and in assay [10] was inactive. Further, in [8], the outcome was inactive. Moreover, in [7], the Potency entry is “inactive”.
As to `CC(C)OP(=O)(CP(=O)(OC(C)C)OC(C)C)OC(C)C`, the result in assay [2], in assay [3], in assay [4], in assay [5] and in [8] was inactive. In addition, the Potency entry in [6] and in [7] was “inactive” throughout.
